proKLK7 act: proKLK7 zymogen activators, primary screen, biochemical, fluorescence intensity | purified proKLK7, EDANS-DABCYL substrate fluorescence; 100% is mature enzyme control, 0% vehicle | activation, % at 7 µM | 370,000 compounds, 0.9% hits | AID 652039, 2013;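 active means activation above the mean of all tested compounds plus 3 SD, computed per campaign excluding outliers beyond control limits, cut at about 13% in these data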
PLCg1 inh: PLC-gamma1 enzyme inhibitors, primary screen, biochemical, fluorescence, purified enzyme. 1-phosphatidylinositol 4,5-bisphosphate phosphodiesterase gamma-1 (Homo sapiens), P19174. fluorogenic substrate. inhibition, % at 12.2 µM. 370,000 compounds, 0.84% hits. AID 720700, 2013; in the data active means inhibition above about 9.5%
ADAM10 inh: human ADAM10 inhibitors, primary screen, biochemical, QFRET, HTS | 370,000 compounds, 0.62% hits | Disintegrin and metalloproteinase domain-containing protein 10 (Homo sapiens), O14672 | inhibition, % at 7 µM | recombinant ADAM10, EDANS/DABCYL FRET peptide cleavage, 3 h | AID 720582, 2013;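 active means inhibition above a per-campaign cutoff equal to the mean of compounds falling between control-based bounds plus 3 SD, cut at about 20% in these data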;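 further: 0% = DMSO wells while the 100% control is not disclosed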
ADAM17 inh: ADAM17 inhibitors, primary screen, biochemical, QFRET. 370,000 compounds, 0.83% hits. inhibition, % at 6.95 µM. recombinant ADAM17, EDANS/DABCYL FRET peptide cleavage;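 active means inhibition above the mean of compounds lying between control limits plus 3 SD, set per campaign, cut at about 8.5% in these data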;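 further: 0% = DMSO-only wells as the low control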
Target sequence (P78536 215-824 limits assumed): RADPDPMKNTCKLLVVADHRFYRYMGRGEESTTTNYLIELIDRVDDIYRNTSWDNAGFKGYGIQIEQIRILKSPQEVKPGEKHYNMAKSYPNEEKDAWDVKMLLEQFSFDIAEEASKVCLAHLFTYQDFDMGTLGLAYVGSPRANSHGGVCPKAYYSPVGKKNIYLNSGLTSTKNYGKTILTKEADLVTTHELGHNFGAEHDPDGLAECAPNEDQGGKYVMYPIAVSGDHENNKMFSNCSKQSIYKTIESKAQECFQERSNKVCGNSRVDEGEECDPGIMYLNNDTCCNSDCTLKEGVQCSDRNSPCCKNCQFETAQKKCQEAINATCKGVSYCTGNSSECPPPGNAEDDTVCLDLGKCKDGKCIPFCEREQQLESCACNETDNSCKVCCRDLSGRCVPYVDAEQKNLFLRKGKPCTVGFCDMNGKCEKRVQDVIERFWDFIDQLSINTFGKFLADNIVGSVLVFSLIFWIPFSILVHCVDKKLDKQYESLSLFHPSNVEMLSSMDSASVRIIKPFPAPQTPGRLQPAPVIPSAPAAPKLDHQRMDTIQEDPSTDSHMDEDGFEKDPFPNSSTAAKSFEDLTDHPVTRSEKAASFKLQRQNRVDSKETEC
PLCb3 inh: human PLC-beta3 inhibitors, primary screen, biochemical, fluorescence. 1-phosphatidylinositol 4,5-bisphosphate phosphodiesterase beta-3 (Homo sapiens), Q01970. Purified PLC-beta3, fluorogenic substrate. inhibition, % at 12.2 µM. 370,000 compounds, 0.18% hits. AID 720704, 2013; in the data active means inhibition above about 11%;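 further: 0% = median of compound wells on plate and 100% = full blocker control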
KLK7 act conf: proKLK7 zymogen activators, confirmation, biochemical, fluorescence intensity, triplicate. shares compounds with proKLK7 act. purified proKLK7, EDANS-DABCYL substrate fluorescence; scaled: vehicle 0, mature enzyme 100. activation, % at 7 µM. 3,200 compounds, 68% hits;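 active means activation, as change over the incubation, above the mean of all tested compounds plus 3 SD, cut at about 13% in these data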
EDANS-DABCYL int: EDANS-DABCYL substrate optical interference, artefact control for kallikrein-7 zymogen activator project, biochemical, fluorescence intensity, high throughput. shares compounds with proKLK7 act. no enzyme, 4 h; solvent 0%, active enzyme control 100%. activation, % at 7 µM. 3,200 compounds, 80% hits. AID 686952, 2013;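 active means activation above the all-compound mean plus 3 SD, ignoring values outside control-based bounds, cut at about 4.8% in these data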;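 further: value is the 4 h activation minus the activation read at time zero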
Numbers without * were called inactive; i = inactive; · = no result given. In the library only some 2.9% were active in any assay of this set; here they are far more common.

SMILES	proKLK7 act	PLCg1 inh	ADAM10 inh	ADAM17 inh	PLCb3 inh	others
O=c1ccc2cc(OC3O[C@H](CO)[C@@H](O)[C@H](O)[C@H]3O)c(O)cc2o1 (stereo not given in full)	53*	i	i	i	i	KLK7 act conf=59*;EDANS-DABCYL int=74*
Clc1ccc2c(c1)C(OC1CN3CCC1CC3)c1ccccc1CS2 (stereo not given)	0	3	-6	-2	-1
Nc1ccc(Cc2ccc(N)cc2)cc1	0	-1	-10	-1	11*
CCC(=NCc1cccnc1)c1c(O)n(C2CCCCC2)c(=O)[nH]c1=O	0	-4	-14	-4	-2
CN1CCN(c2ccc3c(c2)S(=O)(=O)c2ccccc2C3=O)CC1	20*	-480	6	0	i	KLK7 act conf=5;EDANS-DABCYL int=4.2*
O=C(COc1ccc2ccccc2c1)N1CCN(Cc2c[nH]c3ccccc23)CC1	1	3	2	8.7*	-5
COC(=O)C1=C(c2ccc(F)cc2OCc2ccccc2)C[C@@H]2CC[C@H]1N2C(=O)NC1Cc2ccccc2C1	0	5	17	10*	0
CCOC(=O)c1cc2c(cn1)[nH]c1ccccc12	20*	-87	-293	-72	-109	KLK7 act conf=-2;EDANS-DABCYL int=-5
Cc1ccc(C(=O)N[C@@H](C)CN2C3=NC[C@@H](Cc4ccccc4)N3C[C@H]2Cc2ccc(O)cc2)cc1Br	1	13*	1	2	5
CC(Cc1ccccc1)NC(=O)Cc1ccc([N+](=O)[O-])cc1 (stereo not given)	0	9.8*	10	7	0
O=C1C(=O)c2cccc3cccc1c23	0	-1	-4	-4	0
CC(C)C(C(=O)NC(C)(C)C)N1C(=O)CN=C(c2ccccc2)c2ccccc21 (stereo not given)	0	-2	9	3	1
CC(NC(=O)OC1CC2CCC1(C)C2(C)C)P(=O)(Oc1ccccc1)Oc1ccccc1 (stereo not given)	·	3	-1	-2	2
N#Cc1ccc(C(=O)N2Cc3cnnn3-c3ccccc3C2C#N)cc1 (stereo not given)	0	-4	2	1	-6
Cc1ccc(Cl)cc1N1CCN(CCN)CC1	-1	16*	4	4	4
O=[N+]([O-])c1ccc(C(c2ccc([N+](=O)[O-])cc2)c2ccc([N+](=O)[O-])cc2)cc1	1	3	14	4	3
Nc1c(C(=O)NCc2ccco2)c2nc3ccccc3nc2n1CCN1CCCCC1	63*	i	i	-458	i	KLK7 act conf=-57;EDANS-DABCYL int=-69
Cc1nc2c(=O)n(C)c(=O)nc-2n(C)n1	0	60*	7	3	6
CC(C)CNC(=O)/C=C/C=C/CCCCCC/C=C/c1ccc2c(c1)OCO2	0	3	-1	1	7
COc1cc([C@H]2OC[C@H]3[C@@H]2CO[C@@H]3c2cc(OC)c(O[C@@H]3O[C@H](CO)[C@@H](O)[C@H](O)[C@H]3O)c(OC)c2)cc(OC)c1O[C@H]1O[C@@H](CO)[C@H](O)[C@@H](O)[C@@H]1O	-1	-16	-64	-14	-21
O=C(c1ccccc1)N1Cc2cc(Br)ccc2-n2nncc2C1	1	1	-3	-2	4
COc1ccc(Cn2c(N)c(C(=O)NCc3ccco3)c3nc4ccccc4nc32)cc1OC	-18	-485	-444	-178	i
CCC(C)N1CCN(C(=O)COc2ccc3ccccc3c2)CC1 (stereo not given)	1	0	-1	-1	-12
